Out of some 1,400 compounds screened, about 350 (25%) were called active. Roughly 2% stayed inconclusive and do not appear here. How the calls were made is not given here. The list is a sample of the results. Entries with a potency or affinity are not part of this list.

These results are taken from PubChem BioAssay AID1224921 (Broad Institute, 2016).

This assay is described as follows: C. difficile growth inhibition, confirmation, 4-point retest (AID 1224921).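 Further: plate controls were DMSO wells for no effect and levofloxacin 16 µg/mL wells for full effect.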 The following applies: Clostridioides difficile clinical isolate growth, OD600, 24 h, active compounds read low; at 30 µM unless noted.
Take `C[C@@H]1CN([C@H](C)CO)S(=O)(=O)c2ccc(C#CC3CCCC3)cc2O[C@H]1CN(C)C`: the max activity is 49.4% (inactive).
With `C[C@H]1CN([C@@H](C)CO)S(=O)(=O)c2ccc(C#CCC3CCCC3)cc2O[C@H]1CN(C)C`, the max activity was 10.1% [at 8 µM] (inactive).
`CC(=O)N(C)C[C@H]1Oc2cc(C#CC3CCCCC3)ccc2S(=O)(=O)N([C@H](C)CO)C[C@H]1C`: the max activity was 12.6% [at 8 µM] (inactive).
On to `C[C@H](CO)N1C[C@H](C)[C@@H](CN(C)C)Oc2cc(C#CCC3CCCC3)ccc2S1(=O)=O`, for which the max activity was 7% [at 7.5 µM] (inactive).
As for `O=C(Nc1cc(F)ccc1F)N[C@@H]1CC[C@H](CC(=O)N2CCc3ccccc3C2)O[C@H]1CO`, the max activity was 38.5% (inactive).
`O=C(N[C@H]1C=C[C@H](CC(=O)N2CCOCC2)O[C@H]1CO)c1cccc(F)c1`: the max activity was -11.2% [at 1.95 µM] (inactive).
Then `CO[C@@H]1CN(C)C(=O)c2ccc(NC(=O)c3ccc(F)cc3)cc2OC[C@@H](C)N(C(=O)CN(C)C)C[C@@H]1C`, with -12.8% [at 1.95 µM] (inactive); and `C[C@H]1CN([C@@H](C)CO)S(=O)(=O)c2ccc(C3=CCCCC3)cc2O[C@@H]1CN(C)Cc1ccncc1`, with 42.8% (inactive).
Then `CO[C@H]1CN(C)C(=O)c2ccc(NC(=O)c3nc4ccccc4s3)cc2OC[C@@H](C)N(Cc2cccnc2)C[C@@H]1C`, with 23.4% (inactive); and `COCCNC(=O)C[C@H]1C[C@H]2c3cc(NC(=O)Nc4ccc(C(F)(F)F)cc4)ccc3O[C@H]2[C@@H](CO)O1`, with -9.02% (inactive); and `COCCNC(=O)C[C@H]1C[C@H]2c3cc(NC(=O)Nc4ccc(C(F)(F)F)cc4)ccc3O[C@H]2[C@H](CO)O1`, with -7.9% [at 1.95 µM] (inactive).
Take `COCCNC(=O)C[C@@H]1C[C@@H]2c3cc(NC(=O)Nc4ccc(C(F)(F)F)cc4)ccc3O[C@@H]2[C@H](CO)O1`: the max activity was 9.41% (inactive).
Then `O=C(C[C@H]1C[C@H]2c3cc(NC(=O)Nc4ccc(C(F)(F)F)cc4)ccc3O[C@H]2[C@@H](CO)O1)NCC1CC1`, with -16.4% [at 0.5 µM] (inactive); and `O=C(C[C@H]1C[C@H]2c3cc(NC(=O)Nc4ccc(C(F)(F)F)cc4)ccc3O[C@H]2[C@H](CO)O1)NCC1CC1`, with -13.1% [at 1.95 µM] (inactive); and `O=C(C[C@H]1C[C@@H]2c3cc(NC(=O)Nc4ccc(C(F)(F)F)cc4)ccc3O[C@@H]2[C@@H](CO)O1)NCC1CC1`, with 14.9% (inactive).
Then `CC(C)(C)[S@](=O)N1Cc2cc(C(=O)NCc3ccc4c(c3)OCO4)nc(-c3cccc(-c4cccnc4)c3)c2[C@@H]1CCO`, with 32.4% [at 35 µM] (inactive); and `O=C(C[C@@H]1C=C[C@@H](NC(=O)CCN2CCCCC2)[C@H](CO)O1)Nc1ccc(-c2ccccc2)cc1`, with 21.5% (inactive).
On to `CC(C)c1cn(CC[C@@H]2CC[C@H](NS(=O)(=O)c3ccc(F)cc3)[C@H](CO)O2)nn1`, for which the max activity was -12.5% (inactive).
On to `N#C[C@@H]1[C@H](c2ccccc2)[C@H](CO)N1S(=O)(=O)c1ccc(-c2ccccc2)cc1`, for which the max activity is 15.3% (inactive).
Then `C[C@@H]1CN([C@@H](C)CO)C(=O)c2cc(C3=CCCCC3)cnc2O[C@@H]1CN(C)C(=O)c1cccc(F)c1`, with 24.7% (inactive); and `C[C@H](NC(=O)C[C@@H]1C[C@@H]2c3cc(NC(=O)CC4CC4)ccc3O[C@@H]2[C@H](CO)O1)c1ccccc1`, with 8.12% [at 35 µM] (inactive); and `O=C(C[C@H]1C[C@H]2c3cc(NC(=O)Nc4ccc(C(F)(F)F)cc4)ccc3O[C@H]2[C@@H](CO)O1)NCc1ccc(Cl)cc1`, with -6.14% [at 7.5 µM] (inactive).
Then `CO[C@@H]1CN(C)C(=O)c2cc(NC(=O)Nc3c(C)noc3C)ccc2OC[C@@H](C)N(C(=O)Nc2cccc(Cl)c2)C[C@H]1C`, with 14.7% (inactive).
For the molecule `C[C@H](CO)N1C[C@H](C)[C@@H](CN(C)C(=O)NC2CCCCC2)Oc2c(NC(=O)Nc3ccc(C(F)(F)F)cc3)cccc2C1=O`, the max activity was 28.8% (inactive).
As for `CC(C)NC(=O)N(C)C[C@H]1Oc2c(NC(=O)Nc3ccc(C(F)(F)F)cc3)cccc2C(=O)N([C@@H](C)CO)C[C@H]1C`, the max activity is 34.2% [at 8 µM] (inactive).
In the case of `C[C@H](CO)N1C[C@H](C)[C@@H](CN(C)C(=O)NC2CCCCC2)Oc2c(NC(=O)Nc3ccc(F)cc3)cccc2C1=O`, the max activity was 20.1% (inactive).
Then `C[C@@H]1CN([C@H](C)CO)C(=O)c2cccc(NC(=O)Nc3ccc(C(F)(F)F)cc3)c2O[C@H]1CN(C)C(=O)NC1CCCCC1`, with 34.6% (inactive); and `Cc1ccc(-c2cnc3c(c2)C(=O)N([C@@H](C)CO)C[C@@H](C)[C@@H](CN(C)C(=O)c2cccc(F)c2)O3)cc1`, with 28.4% (inactive).
Consider `CC(C)[C@H](C)NC(=O)N(C)C[C@@H]1OCc2ccccc2-c2ccccc2C(=O)N([C@@H](C)CO)C[C@H]1C`, for which the max activity was -10.9% [at 1.95 µM] (inactive).
Take `CO[C@H]1CN(C)C(=O)c2ccc(NS(=O)(=O)c3ccc(C)cc3)cc2OC[C@@H](C)N(C(=O)NC(C)C)C[C@H]1C`: the max activity was 6.95% (inactive).
Take `C[C@@H]1CN([C@H](C)CO)S(=O)(=O)c2ccc(C#CCC3CCCC3)cc2O[C@@H]1CN(C)C(=O)CC1CC1`: the max activity is 36.7% (inactive).
For `Cc1noc(C)c1NC(=O)N[C@@H]1CC[C@H](CC(=O)Nc2ccc(-c3ccccc3)cc2)O[C@@H]1CO`, the max activity was 42% (inactive).
For `CCN1C[C@@H](C)[C@H](OC)CN(C)C(=O)c2cc(NC(=O)NC(C)C)ccc2OC[C@H]1C`, the max activity was 16.9% (inactive).
Turning to `CC(C)CC#Cc1ccc2c(c1)O[C@H](CN(C)Cc1cccnc1)[C@H](C)CN([C@@H](C)CO)S2(=O)=O`, the max activity is 26.5% (inactive).
For `N#C[C@H]1[C@H](c2ccc(C#Cc3ccccc3F)cc2)[C@@H](CO)N1C(=O)C1CCCCC1`, the max activity was 15.2% [at 1.95 µM] (inactive).
On to `CCC(=O)Nc1ccc2c(c1)OC[C@@H](C)N(Cc1ccccc1)C[C@H](C)[C@@H](OC)CN(C)C2=O`, for which the max activity was 21.5% (inactive).
`COc1ccc(CN(C)C[C@@H]2OCCCC[C@H](C)Oc3ccc(NC(=O)Nc4ccc(F)cc4)cc3C(=O)N([C@@H](C)CO)C[C@H]2C)cc1`: the max activity was 23.6% (inactive).
Then `COc1ccc(CN(C)C[C@@H]2OCCCC[C@H](C)Oc3ccc(NC(=O)Nc4ccc(C(F)(F)F)cc4)cc3C(=O)N([C@@H](C)CO)C[C@H]2C)cc1`, with 21.3% [at 8 µM] (inactive).
For the molecule `COc1ccc(CN(C)C[C@H]2OCCCC[C@H](C)Oc3ccc(NC(=O)Nc4ccc(C(F)(F)F)cc4)cc3C(=O)N([C@H](C)CO)C[C@@H]2C)cc1`, the max activity is 35.8% (inactive).
As to `COc1ccc(CN(C)C[C@@H]2OCCCC[C@@H](C)Oc3ccc(NC(=O)Nc4ccc(C(F)(F)F)cc4)cc3C(=O)N([C@H](C)CO)C[C@H]2C)cc1`, the max activity is 35.6% [at 8 µM] (inactive).
On to `COc1ccc(CN(C)C[C@H]2OCCCC[C@@H](C)Oc3ccc(NC(=O)Nc4ccc(C(F)(F)F)cc4)cc3C(=O)N([C@@H](C)CO)C[C@H]2C)cc1`, for which the max activity was 38.8% [at 1.95 µM] (inactive).
In the case of `COc1ccc(CN(C)C[C@H]2OCCCC[C@H](C)Oc3ccc(NC(=O)Nc4ccc(C(F)(F)F)cc4)cc3C(=O)N([C@H](C)CO)C[C@H]2C)cc1`, the max activity was 38.6% [at 1.95 µM] (inactive).
